Experimental data published in PubChem BioAssay (NCATS).
Inconclusive results are not listed. Active and inactive are the calls of the source. Unless noted, calls come from the whole dose curve; as a rule, active = well fitted curve in either direction with a large enough effect (not every such curve was filed as active); inconclusive = small, poorly fitted or top-dose-only effect, or another doubt; inactive = flat fitted curve, though single readings scatter.

Columns and labels:
[1] = AP1 Signaling Pathway (AID 357); conditions: ME-180 (cervical carcinoma) AP-1-bla reporter, EGF-induced, beta-lactamase ratio, 5 h; at 17.2 µM (top of the series) unless noted; note: % is set by controls: 0 for no effect and ±100 for the full control effect
Summary of the method: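 AP-1-bla ME-180 cells with beta-lactamase reporter under AP-1 response element, stimulated with EC50 EGF; compounds titrated, 5 hours at 37 degrees Celsius. CCF4 read at 460/530 nm ratio; positive and negative modulators judged by AC50.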

[2] = NFAT Signaling Pathway (AID 444); conditions: Jurkat NFAT-bla M1, carbachol, beta-lactamase ratio, 5 h; at 17.2 µM (top of the series) unless noted;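 note: carbachol stimulus at about its EC50 of 1 µM final; % is set by controls: 0 for no effect and ±100 for the full control effect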
Summary of the method: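 Jurkat cells carrying an NFAT-driven β-lactamase reporter and co-transfected muscarinic M1 receptor were treated with compound plus carbachol (1 uM final, an EC50 level) for 5 h at 37 °C. CCF4 loading followed for 1 h at RT; 460/530 nm ratio gave %activity.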

[3] = biological target: Glucocorticoid receptor (Homo sapiens) (UniProt P04150); assay: GR-GFP Redistribution (AID 450;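 active = compounds whose dose series gives a full or clear partial fitted curve of increased nuclear translocation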; note: potency is the fitted concentration of half-maximal effect); conditions: U2OS GR-GFP nuclear translocation, laser cytometry, 2 h
Sequence of Glucocorticoid receptor (Homo sapiens) (P04150 whole entry, looked up, the tested form may be a part): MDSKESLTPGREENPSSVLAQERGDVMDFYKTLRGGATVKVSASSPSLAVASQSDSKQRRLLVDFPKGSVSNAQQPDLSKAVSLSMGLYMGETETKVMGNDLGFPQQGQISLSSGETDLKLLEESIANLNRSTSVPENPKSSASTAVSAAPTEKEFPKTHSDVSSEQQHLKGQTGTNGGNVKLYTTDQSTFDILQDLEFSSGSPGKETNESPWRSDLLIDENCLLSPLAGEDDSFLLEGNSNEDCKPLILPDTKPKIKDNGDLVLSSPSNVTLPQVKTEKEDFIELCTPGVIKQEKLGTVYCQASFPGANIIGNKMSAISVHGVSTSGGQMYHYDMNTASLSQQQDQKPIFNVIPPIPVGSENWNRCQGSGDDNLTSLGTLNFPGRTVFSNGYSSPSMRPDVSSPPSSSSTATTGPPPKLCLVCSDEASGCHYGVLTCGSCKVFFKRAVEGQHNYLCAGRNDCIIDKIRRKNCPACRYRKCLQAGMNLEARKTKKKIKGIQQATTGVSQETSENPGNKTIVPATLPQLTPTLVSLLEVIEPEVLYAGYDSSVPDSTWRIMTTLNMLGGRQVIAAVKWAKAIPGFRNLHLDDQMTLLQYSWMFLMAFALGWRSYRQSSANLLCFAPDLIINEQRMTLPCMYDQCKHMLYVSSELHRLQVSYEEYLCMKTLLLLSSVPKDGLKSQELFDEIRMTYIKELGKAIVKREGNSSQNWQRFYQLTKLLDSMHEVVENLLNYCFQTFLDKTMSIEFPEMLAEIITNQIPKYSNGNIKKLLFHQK

[4] = biological target: Glucocorticoid receptor (Homo sapiens) (UniProt P04150); assay: GR-EFC Redistribution (AID 451; calls by dose curve; note: potency is the fitted concentration of half-maximal effect); conditions: CHO-K1 GR-EFC translocation, beta-gal luminescence, 2 h
Summary of the method: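 CHO-K1 cells stably expressing nuclear-localized β-gal enzyme acceptor and GR fused C-terminally to the enzyme donor fragment; ligand-driven nuclear translocation restores β-gal by complementation. Compounds titrated up to 46 uM final, 2 h at 37 °C; luminescence read.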

[5] = biological target: Mitogen-activated protein kinase 10 (Mus musculus) (UniProt Q61831); assay: JNK3 AlphaScreen Assay (AID 530);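 note: kinase came from lysate of stimulated human HepG2 cells; signal reports phosphorylation of biotinylated GST-cJun 1-79 at Ser73 with 10 µM ATP; % is set by controls: 0 for no effect and ±100 for the full control effect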
Summary of the method: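 Biotinylated GST-cJun(1-79) served as substrate for JNK3 in HepG2 lysates stimulated with IL-1beta and TNF-alpha. ATP was 10 uM final, pH 7.6. Ser73 phosphorylation was quantified by AlphaScreen (680 nm excitation).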

[6] = biological target: 3',5'-cyclic-AMP phosphodiesterase 4B (Homo sapiens) (UniProt Q07343); assay: qHTS Assay for Inhibitors of PDE-IV (AID 607; active = well fitted activation curve with a large enough effect in the main read-out, with a control signal flat, not every such curve was filed as active; note: % of control where 0% means no effect)
Sequence of 3',5'-cyclic-AMP phosphodiesterase 4B (Homo sapiens) (Q07343 whole entry, looked up): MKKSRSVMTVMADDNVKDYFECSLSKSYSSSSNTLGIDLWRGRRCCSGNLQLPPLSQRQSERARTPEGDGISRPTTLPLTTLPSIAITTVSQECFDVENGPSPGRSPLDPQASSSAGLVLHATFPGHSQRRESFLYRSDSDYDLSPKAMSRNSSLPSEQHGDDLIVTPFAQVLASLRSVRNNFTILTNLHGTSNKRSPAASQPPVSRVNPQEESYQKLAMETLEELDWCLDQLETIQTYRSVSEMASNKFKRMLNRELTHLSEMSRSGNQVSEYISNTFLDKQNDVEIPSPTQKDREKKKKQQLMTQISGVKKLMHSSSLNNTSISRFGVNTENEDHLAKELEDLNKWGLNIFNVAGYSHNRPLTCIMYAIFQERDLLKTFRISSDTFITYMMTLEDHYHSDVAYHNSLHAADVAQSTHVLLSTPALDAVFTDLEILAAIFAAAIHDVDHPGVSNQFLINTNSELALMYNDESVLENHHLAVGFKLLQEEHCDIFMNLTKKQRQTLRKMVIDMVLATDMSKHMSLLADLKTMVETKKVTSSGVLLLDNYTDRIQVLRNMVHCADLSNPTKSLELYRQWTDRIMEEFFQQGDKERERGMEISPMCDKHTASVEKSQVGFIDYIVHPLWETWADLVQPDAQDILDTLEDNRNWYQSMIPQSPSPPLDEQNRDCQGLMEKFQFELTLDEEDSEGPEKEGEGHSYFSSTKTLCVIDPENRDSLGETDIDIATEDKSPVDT
Summary of the method: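 HEK293 ACTOne cells with CNG channel (1000/well), endogenous PDE4; membrane potential dye, compounds up to 22.9 uM final. Fluorescence Ex 535/Em 590; RO 20-1724 (100 uM final) as reference.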

[7] = Stat Signaling Pathway (AID 446);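 note: ME-180 cervical cancer cells given 40 pM IL-6 alongside compound; SIE-controlled beta-lactamase reporter measured as 460/530 nm FRET emission ratio; % is set by controls: 0 for no effect and ±100 for the full control effect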
Summary of the method: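 Normalization used AC90 stimulation (300 pM IL-6) and AC90 inhibition (125 nM pan-JAK inhibitor at 40 pM IL-6). The underlying signal is SIE-driven beta-lactamase in ME-180 cells after 5 h IL-6 exposure with compound.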

[8] = biological target: Guanine nucleotide-binding protein G(i) subunit alpha-1 (Homo sapiens) (UniProt P63096); assay: qHTS Assay for Inhibitors of RGS12 GoLoco Motif Activity (Green Fluorophore) (AID 879; active = well fitted curve in the direction sought with a large enough effect; an effect the other way counts as inactive or inconclusive;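 note: 0% = labeled peptide with Gαi1 and full inhibition = labeled peptide alone without protein; negative values mean loss of peptide binding seen as reduced polarization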)
Sequence of Guanine nucleotide-binding protein G(i) subunit alpha-1 (Homo sapiens) (P63096 whole entry, looked up): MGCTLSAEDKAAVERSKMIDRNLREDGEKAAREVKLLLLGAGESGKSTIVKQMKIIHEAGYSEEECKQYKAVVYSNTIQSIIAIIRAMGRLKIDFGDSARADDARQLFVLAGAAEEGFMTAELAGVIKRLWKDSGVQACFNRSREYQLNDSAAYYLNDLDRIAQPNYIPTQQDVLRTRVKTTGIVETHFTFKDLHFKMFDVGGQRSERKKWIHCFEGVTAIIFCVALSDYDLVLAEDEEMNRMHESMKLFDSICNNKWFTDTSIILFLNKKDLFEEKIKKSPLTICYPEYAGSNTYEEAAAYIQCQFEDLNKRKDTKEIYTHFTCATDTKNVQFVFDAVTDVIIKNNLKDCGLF
Summary of the method: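 A drop in FITC polarization marked displacement of the FITC-tagged RGS12 GoLoco peptide (10 nM) from Gαi1 (50 nM). Compounds were incubated 10 min at room temperature in Tris pH 7.5 buffer containing 150 mM NaCl, 0.1 mM GDP and 0.05% NP40; unlabeled peptide titration served as control.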

[9] = qHTS Assay for Identification of Small Molecule Agonists for Thrombopoietin (TPO) Signaling Pathway (AID 917; active = well fitted curve in the direction sought with a large enough effect; an effect the other way counts as inactive or inconclusive; note: % is set by controls: 0 for no effect and ±100 for the full control effect)
Summary of the method: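 Quantitative HTS for pathway activators: compounds were pin-transferred onto IL-3-starved Ba/F3 cells expressing human TPO receptor, TPO was added at its EC50 (26 pM final), and after 24 hrs at 37 C reporter luciferase was measured.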

[10] = biological target: Muscarinic acetylcholine receptor M1 (Rattus norvegicus) (UniProt P08482); assay: qHTS Assay for Antagonists of Acetylcholine Muscarinic M1 Receptor: Measurement of IP-One Response (AID 944; active = well fitted curve in the direction sought with a large enough effect; an effect the other way counts as inactive or inconclusive; note: nearly all actives have a fitted effect of over 75% in size)
Sequence of Muscarinic acetylcholine receptor M1 (Rattus norvegicus) (P08482 whole entry, looked up): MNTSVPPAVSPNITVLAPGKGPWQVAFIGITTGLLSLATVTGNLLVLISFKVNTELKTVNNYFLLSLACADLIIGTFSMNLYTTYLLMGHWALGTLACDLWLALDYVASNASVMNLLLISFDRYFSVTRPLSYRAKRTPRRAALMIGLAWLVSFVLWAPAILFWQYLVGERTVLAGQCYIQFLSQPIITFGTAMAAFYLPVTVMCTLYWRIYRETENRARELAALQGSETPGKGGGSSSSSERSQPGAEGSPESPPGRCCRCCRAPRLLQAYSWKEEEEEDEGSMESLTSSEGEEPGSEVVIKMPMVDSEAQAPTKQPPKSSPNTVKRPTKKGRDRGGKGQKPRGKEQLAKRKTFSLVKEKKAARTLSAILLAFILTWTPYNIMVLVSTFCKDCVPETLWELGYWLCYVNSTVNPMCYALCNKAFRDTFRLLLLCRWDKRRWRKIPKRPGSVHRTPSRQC
Summary of the method: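 Read-out: HTRF competition between d2-IP1 and Eu-cryptate anti-IP1 antibody, emission 620 and 665 nm. Stimulus was carbachol, EC80 (200 nM), for 30 min in M1-CHO cells (rat receptor), after 10 min compound pre-treatment.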

[11] = biological target: Pyruvate kinase (Leishmania mexicana) (UniProt Q27686); assay: qHTS Validation Assay for Inhibitors of Leishmania Mexicana Pyruvate Kinase (AID 945; active = well fitted curve in the direction sought with a large enough effect; an effect the other way counts as inactive or inconclusive;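 note: 0% = DMSO only neutral control wells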)
Sequence of Pyruvate kinase (Leishmania mexicana) (Q27686 2-499 E452W): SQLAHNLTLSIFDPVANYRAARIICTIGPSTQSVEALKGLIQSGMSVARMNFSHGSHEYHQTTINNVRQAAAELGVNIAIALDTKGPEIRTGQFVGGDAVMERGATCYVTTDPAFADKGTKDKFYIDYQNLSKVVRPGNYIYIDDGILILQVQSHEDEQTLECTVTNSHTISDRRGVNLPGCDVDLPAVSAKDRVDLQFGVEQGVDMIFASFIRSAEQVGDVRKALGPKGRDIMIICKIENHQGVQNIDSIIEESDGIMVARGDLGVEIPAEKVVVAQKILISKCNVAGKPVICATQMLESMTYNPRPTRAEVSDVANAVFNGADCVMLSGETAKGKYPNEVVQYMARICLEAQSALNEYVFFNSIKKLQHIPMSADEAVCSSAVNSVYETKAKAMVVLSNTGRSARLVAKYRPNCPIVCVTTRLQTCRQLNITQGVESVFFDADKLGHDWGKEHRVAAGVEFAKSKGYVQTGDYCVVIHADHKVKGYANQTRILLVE
Summary of the method: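 Mutant LmPYK (E451W), 0.2 nM, plus 0.5 mM PEP and 0.1 mM ADP in 50 mM imidazole pH 7.2 containing 0.01% Tween 20 and 0.05% BSA. Incubated 1 h at room temperature; luminescence via PKLight, normalized to DMSO.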

[12] = biological target: Pyruvate kinase PKM (Homo sapiens) (UniProt P14618); assay: qHTS Assay for Activators of Human Muscle Pyruvate Kinase (AID 954; active = well fitted curve in the direction sought with a large enough effect, not every such curve was filed as active;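 note: 0% = uninhibited enzyme and -100% = no enzyme or full thiadiazolimine inhibition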)
Sequence of Pyruvate kinase PKM (Homo sapiens) (P14618 whole entry, looked up): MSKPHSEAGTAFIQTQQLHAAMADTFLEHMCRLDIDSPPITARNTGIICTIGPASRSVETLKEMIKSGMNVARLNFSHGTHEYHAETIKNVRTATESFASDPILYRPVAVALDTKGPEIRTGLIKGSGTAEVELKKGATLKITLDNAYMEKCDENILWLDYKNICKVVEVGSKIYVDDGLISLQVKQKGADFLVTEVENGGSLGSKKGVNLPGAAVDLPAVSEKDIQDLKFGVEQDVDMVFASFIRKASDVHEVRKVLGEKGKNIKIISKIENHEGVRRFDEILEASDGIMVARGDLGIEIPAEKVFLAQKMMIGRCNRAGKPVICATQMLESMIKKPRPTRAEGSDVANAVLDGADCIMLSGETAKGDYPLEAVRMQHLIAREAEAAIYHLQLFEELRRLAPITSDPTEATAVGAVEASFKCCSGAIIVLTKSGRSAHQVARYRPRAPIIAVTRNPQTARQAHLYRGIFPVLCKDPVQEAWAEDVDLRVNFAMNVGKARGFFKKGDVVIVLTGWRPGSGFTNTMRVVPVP
Summary of the method: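 Compound pinned into substrate mix (0.5 mM PEP, 0.1 mM ADP), then 0.1 nM PKM2 added; 1 h, RT. Stop/detection luciferase reagent added, luminescence read. Normalized to no-inhibition and no-enzyme or reference-inhibitor controls.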

[13] = biological target: Alpha-galactosidase A (Homo sapiens) (UniProt P06280); assay: Counterscreen for Glucocerebrosidase Inhibitors: qHTS Assay for Human alpha-Galactosidase at pH 4.5 (AID 992; active = well fitted curve in the direction sought with a large enough effect; an effect the other way counts as inactive or inconclusive; note: 0% is about no effect)
Sequence of Alpha-galactosidase A (Homo sapiens) (P06280 whole entry, looked up): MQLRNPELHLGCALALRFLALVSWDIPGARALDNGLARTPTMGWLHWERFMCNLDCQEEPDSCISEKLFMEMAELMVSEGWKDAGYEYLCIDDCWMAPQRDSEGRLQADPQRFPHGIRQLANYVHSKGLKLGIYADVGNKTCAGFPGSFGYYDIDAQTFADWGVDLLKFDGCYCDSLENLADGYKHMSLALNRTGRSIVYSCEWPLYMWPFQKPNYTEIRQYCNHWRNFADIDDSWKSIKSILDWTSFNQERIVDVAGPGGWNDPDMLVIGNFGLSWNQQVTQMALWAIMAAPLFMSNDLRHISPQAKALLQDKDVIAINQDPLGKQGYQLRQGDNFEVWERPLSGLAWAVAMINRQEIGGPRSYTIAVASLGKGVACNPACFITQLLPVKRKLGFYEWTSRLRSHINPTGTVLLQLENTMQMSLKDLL
Summary of the method: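 Steps: enzyme (2 nM final), then compound across 0.7 nM to 77 uM, then 80 uM fluorogenic galactopyranoside substrate; incubate 20 min at room temperature; quench at pH 10; measure fluorescence at 365/440 nm.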

[14] = biological target: alpha-glucosidase (Oryza sativa, rice) (UniProt Q653V4); assay: Counterscreen for Glucocerebrosidase Inhibitors: qHTS Assay for Rice alpha-Glucosidase at pH 5.0 (AID 997; active = well fitted curve in the direction sought with a large enough effect; an effect the other way counts as inactive or inconclusive;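 note: 0% = full activity with enzyme and -100% = basal without enzyme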)
Summary of the method: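 Endpoint fluorogenic assay at pH 5.0: compounds (0.7 nM to 77 uM) titrated against 4 nM rice enzyme and 400 uM 4-MU-alpha-glucoside for 20 min at room temperature; NaOH/glycine stop, read ex 365/em 440 nm, Hill-fitted AC50.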

[15] = biological target: Alpha-galactosidase (Coffea arabica) (UniProt Q42656); assay: Counterscreen for Glucocerebrosidase Inhibitors: qHTS Assay for Coffee Bean alpha-Galactosidase at pH 5.9 (AID 998; active = well fitted curve in the direction sought with a large enough effect; an effect the other way counts as inactive or inconclusive;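 note: plate controls were uninhibited enzyme for no effect and no-enzyme basal signal for full effect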)
Sequence of Alpha-galactosidase (Coffea arabica) (Q42656 whole entry, looked up): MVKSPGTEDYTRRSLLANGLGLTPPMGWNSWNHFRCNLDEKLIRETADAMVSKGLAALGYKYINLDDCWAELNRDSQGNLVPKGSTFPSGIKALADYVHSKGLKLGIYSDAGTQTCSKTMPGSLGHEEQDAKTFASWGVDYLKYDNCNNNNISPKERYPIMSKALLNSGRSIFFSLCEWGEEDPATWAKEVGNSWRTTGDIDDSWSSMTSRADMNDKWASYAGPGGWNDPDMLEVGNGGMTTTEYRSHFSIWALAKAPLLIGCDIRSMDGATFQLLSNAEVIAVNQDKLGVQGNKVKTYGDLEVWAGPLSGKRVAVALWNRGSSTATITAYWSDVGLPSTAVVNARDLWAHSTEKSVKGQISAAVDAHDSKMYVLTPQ
Summary of the method: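 In 50 mM citric acid pH 5.9 with 0.005% Tween-20, coffee bean enzyme hydrolyses 80 uM 4-MU alpha-D-galactopyranoside over 20 min at RT. Activity is normalized to controls; AC50 comes from Hill-modelled concentration-response data.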

[16] = biological target: Alpha-galactosidase (Coffea arabica) (UniProt Q42656); assay: Counterscreen for Glucocerebrosidase Inhibitors: qHTS Assay for Coffee Bean alpha-Galactosidase at pH 4.5 (AID 957; active = well fitted curve in the direction sought with a large enough effect; an effect the other way counts as inactive or inconclusive;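 note: plate controls were enzyme alone for no effect and no enzyme for full effect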)
Summary of the method: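 Fluorogenic read-out: 4-methylumbelliferone at Ex 365/Em 440 nm after NaOH/glycine stop (pH 10). Enzyme 2 nM, 4-MU-alpha-galactoside 80 uM, citrate buffer pH 4.5, 20 min RT; normalized to no-enzyme and enzyme controls.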

[17] = biological target: Cytochrome P450 3A4 (Homo sapiens) (UniProt P08684); assay: qHTS Assay for Inhibitors and Substrates of Cytochrome P450 3A4 (AID 884; active = well fitted curve in the direction sought with a large enough effect; an effect the other way counts as inactive or inconclusive; note: potency is the fitted concentration of half-maximal effect; nearly all actives have a fitted effect of over 50% in size)
Sequence of Cytochrome P450 3A4 (Homo sapiens) (P08684 whole entry, looked up): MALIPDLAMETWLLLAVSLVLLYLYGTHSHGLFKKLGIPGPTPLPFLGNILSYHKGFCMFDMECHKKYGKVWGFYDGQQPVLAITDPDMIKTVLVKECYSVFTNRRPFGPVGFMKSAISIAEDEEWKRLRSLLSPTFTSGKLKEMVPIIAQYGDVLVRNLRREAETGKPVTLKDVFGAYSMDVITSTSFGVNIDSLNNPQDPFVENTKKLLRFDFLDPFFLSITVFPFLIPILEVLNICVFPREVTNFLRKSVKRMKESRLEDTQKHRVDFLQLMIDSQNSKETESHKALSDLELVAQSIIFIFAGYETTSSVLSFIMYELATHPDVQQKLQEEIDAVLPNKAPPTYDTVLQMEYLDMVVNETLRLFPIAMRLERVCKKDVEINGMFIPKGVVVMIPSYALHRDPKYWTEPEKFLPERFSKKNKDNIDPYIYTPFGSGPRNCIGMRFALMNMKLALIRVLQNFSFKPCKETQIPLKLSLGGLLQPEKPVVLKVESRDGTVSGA
Summary of the method: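 Luminescent readout of luciferin produced by CYP3A4 (20 nM) dealkylation of Luciferin-PPXE, 25 uM (its KM). NADPH-driven reaction ran 60 min at RT after 10 min compound preincubation; data scaled to 57 uM ketoconazole as 100% inhibition.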

[18] = biological target: Cytochrome P450 3A4 (Homo sapiens) (UniProt P08684); assay: qHTS Assay for Activators of Cytochrome P450 3A4 (AID 885; active = well fitted curve in the direction sought with a large enough effect; an effect the other way counts as inactive or inconclusive; note: nearly all actives have a fitted effect of over 65% in size)
Summary of the method: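 Human CYP3A4 dealkylates Luciferin-PPXE to luciferin, which luciferase detection converts to light. Substrate was at its KM (25uM), buffer 200mM KPO4, reaction 60 min at RT.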

[19] = qHTS Assay for Identification of Small Molecule Antagonists for Thrombopoietin (TPO) Signaling Pathway (AID 918; active = well fitted curve in the direction sought with a large enough effect; an effect the other way counts as inactive or inconclusive; note: potency is the fitted concentration of half-maximal effect; nearly all actives have a fitted effect of over 60% in size); conditions: TPO-dependent cell signaling reporter, antagonist mode
Summary of the method: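 Luminescence read-out: GPIIb-promoter luciferase in Ba/F3 cells carrying human TPO receptor. Compounds added with 26 pM TPO (EC50), 24 hrs, 37 C, 5% CO2; cells deprived of IL-3 overnight beforehand. Inhibition of signal scored.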

[20] = biological target: Muscarinic acetylcholine receptor M1 (Rattus norvegicus) (UniProt P08482); assay: qHTS Assay for Antagonists of Acetylcholine Muscarinic M1 Receptor: Kinetic Measurement of Intracellular Calcium Response (AID 943; active = well fitted curve in the direction sought with a large enough effect; an effect the other way counts as inactive or inconclusive;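 note: Fluo-4 calcium signal as peak divided by basal fluorescence over 4 min; nearly all actives have a fitted effect of over 75% in size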)
Summary of the method: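 Read-out: peak over basal Fluo-4 fluorescence, kinetic at 1 Hz for 4 min after EC80 carbachol (100 nM final). Rat M1-CHO cells, dye loaded 1 h at 37C, compound added 10 min before agonist.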

[21] = biological target: Ubiquitin carboxyl-terminal hydrolase 1 (Homo sapiens) (UniProt O94782); assay: Inhibitors of USP1/UAF1: Pilot qHTS (AID 504865; active = well fitted curve in the direction sought with a large enough effect; an effect the other way counts as inactive or inconclusive;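 note: rhodamine fluorescence freed from ubiquitin-rhodamine substrate followed over time; top concentration of the series differs between compounds; % is set by controls: 0 for no effect and ±100 for the full control effect; nearly all actives have a fitted effect of over 35% in size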)
Summary of the method: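 Kinetic fluorescence assay: 1nM USP1/UAF1, 15 min compound preincubation, then 150nM Ub-Rho; 480/540 nm.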

CC1(C)[C@@H]2CC[C@]1(C)CN(CCC[N+](C)(C)C)C2
inactive: activity change, negative = inhibition [1] -4.07% [at 7.69 µM] | activity change, negative = inhibition [2] -12.6% [at 7.69 µM] | Potency [3] > 46 µM | Potency [4] > 9.22 µM | activity change, negative = inhibition [5] 0.443% [at 11.4 µM] | outcome [6]

CCCCOCCCn1c(N)c(C(=O)OCCOC)c2nc3ccccc3nc21
inactive: activity change, negative = inhibition [1] -2.11% | outcome [7] | Potency [3] > 20.6 µM

C[C@@H](Cc1ccc2c(c1)OC(C(=O)O)(C(=O)O)O2)NC[C@H](O)c1cccc(Cl)c1
inactive: activity change, negative = inhibition [1] -9.81% [at 38 µM] | activity change, negative = inhibition [2] 14.6% [at 38 µM] | Potency [4] > 46 µM | outcome [5] | outcome [6] | Potency [8] | outcome [9] | Potency [10] | Potency [11] | outcome [12] | outcome [13] | outcome [14] | outcome [15]

Cn1c(O)c(C=NC2CCN(Cc3ccccc3)CC2)c(=O)n(C)c1=O
inactive: activity change, negative = inhibition [1] -11.6% | outcome [7]

CC(C)(O)[C@H]1[C@H]2OC(=O)[C@@H]1[C@]1(O)C[C@H]3O[C@]34C(=O)O[C@H]2[C@]14C (tested in a mixture with another compound)
inactive: activity change, negative = inhibition [1] 5.02% [at 38 µM] | activity change, negative = inhibition [2] -0.245% [at 38 µM] | Potency [3] > 46 µM | Potency [4] > 46 µM | outcome [5] | outcome [6] | Potency [8] | Potency [10] | Potency [11] | outcome [12] | outcome [16] | outcome [13] | outcome [14] | outcome [15]

CCOC(=O)c1cc(C)n(CCc2cnc[nH]2)c1C
inactive: activity change, negative = inhibition [1] 3.65% | outcome [7] | Potency [3] > 20.6 µM

C/C=C(\C)C(=O)O[C@@H]1C(C)=C2[C@H]([C@@H]1OC(=O)CCCCCCC)[C@@](C)(OC(C)=O)C[C@@H](OC(=O)CCC)[C@@]1(O)[C@H]2OC(=O)[C@]1(C)O
inactive: activity change, negative = inhibition [1] 19.3% [at 38 µM] | Potency [4] > 46 µM | outcome [5] | outcome [6] | Potency [8] | Potency [18] | Potency [20] | Potency [10] | Potency [11] | outcome [12] | outcome [16] | outcome [13] | outcome [14] | outcome [15]
active: activity change, negative = inhibition [2] -79.7% [activator] [at 38 µM] | Potency [17] 3.98 µM | Potency [19] 0.0501 µM

CCOc1ccccc1-n1c(O)c(C=Nc2c(C)n(C)n(-c3ccccc3)c2=O)c(=O)[nH]c1=O
inactive: activity change, negative = inhibition [1] -0.373% | outcome [7] | Potency [3] > 20.6 µM

C[C@H]1C[C@@H](C)C(=O)[C@@H]([C@H](O)CC2CC(=O)NC(=O)C2)C1
active: activity change, negative = inhibition [1] -97.3% | activity change, negative = inhibition [2] -119%
inactive: outcome [5] | outcome [6] | Potency [21]

COc1ccc(Cn2c(O)c(C=NCCN3CCOCC3)c(=O)[nH]c2=O)cc1
inactive: activity change, negative = inhibition [1] -6.69% | activity change, negative = inhibition [2] -3.63% | Potency [3] > 20.6 µM

OCCOCC#CCN1CCOCC1
inactive: activity change, negative = inhibition [1] 12.1% | activity change, negative = inhibition [2] -4.14% | Potency [3] > 20.6 µM

CN1C(=O)CN=C(c2ccc(Cl)cc2)c2cc(Cl)ccc21
inactive: activity change, negative = inhibition [1] 10.4% | outcome [7] | Potency [3] > 20.6 µM

O=C1C2CCN(CC2)[C@@H]1Cc1ccc2ccccc2c1O
inactive: activity change, negative = inhibition [1] 6.63% | outcome [7]

CCCCCCn1c(O)c(C=Nc2c(C)n(C)n(-c3ccccc3)c2=O)c(=O)[nH]c1=O
inactive: activity change, negative = inhibition [1] -18.8% | outcome [7]

CCOC(=O)[C@@]1(C#N)[C@@H]2C=CC(C(N)=O)=CN2[C@@H](C(N)=O)[C@@H]1c1cccc(Cl)c1
inactive: activity change, negative = inhibition [1] -3.06% | outcome [7] | Potency [3] > 20.6 µM

C[C@H](N)c1cccc(Cl)c1Cl
inactive: activity change, negative = inhibition [1] 19.1% [at 38 µM] | activity change, negative = inhibition [2] 7.99% [at 38 µM] | Potency [3] > 46 µM | Potency [4] > 46 µM | outcome [5] | outcome [6] | Potency [8] | Potency [18] | outcome [9] | Potency [10] | Potency [11] | outcome [12] | outcome [16] | outcome [13] | outcome [14] | outcome [15]
